Only some compounds are listed: those with a hit (about 12% of all), similar ones and a draw of the others.
BAZ2B block = qHTS Assay for Inhibitors of BAZ2B. actives 4.4% (n = 360,000). AlphaScreen BAZ2B-H3K14Ac peptide displacement. Potency, µM (doses to about 114 µM), for the others: top-dose activity change, negative = inhibition, most hits filed as inhibitors; note: % is set by controls: 0 for no effect and ±100 for the full control effect; nearly all actives have a fitted effect of over 60% in size
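Complex of BAZ2B and biotin-H3K14Ac (50 nM apiece) forms over 30 min at RT, then faces library compounds up to 110 uM for another 30 min; AlphaScreen beads added, 20 min dark incubation, luminescence read.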
JMJD2A Tudor = qHTS Assay for Inhibitors of JMJD2A-Tudor Domain | Potency, µM (doses to about 114 µM), for inactives: at the top dose activity change, negative = inhibition, most hits filed as inhibitors | AID 504339, 2011 | Lysine-specific demethylase 4A (Homo sapiens), O75164 | actives 4.4% (n = 390,000) | AlphaScreen JMJD2A-Tudor / H3K4me3 peptide binding; note: % is set by controls: 0 for no effect and ±100 for the full control effect; nearly all actives have a fitted effect of over 50% in size
G9a block = qHTS Assay for Inhibitors of Histone Lysine Methyltransferase G9a; Potency, µM (titrated, usually from 102 µM), inactives show top-dose activity, negative = inhibition, hits mostly inhibitors; Histone-lysine N-methyltransferase EHMT2 (Homo sapiens), Q96KQ7; G9a H3K9 monomethylation, AlphaScreen, 2 h; actives 8.8% (n = 350,000); note: % is set by controls: 0 for no effect and ±100 for the full control effect; nearly all actives have a fitted effect of over 75% in size
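AlphaScreen read-out: biotin-H3K9 peptide (500 nM) methylation by 20 nM enzyme with 20 uM SAM, 2 h at room temperature after 15 min compound preincubation; anti-monomethyl H3K9 antibody plus donor/acceptor beads, 10 min dark.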
Sfp PPTase inh = qHTS Assay for Inhibitors of Bacillus subtilis Sfp phosphopantetheinyl transferase (PPTase); 4'-phosphopantetheinyl transferase ffp (Bacillus subtilis), Q9F4F7; Biochemical Sfp PPTase activity, qHTS; Potency, µM, inactives show largest response in the series, negative = inhibition, usual class: inhibitors; actives 3.5% (n = 310,000);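 note: the enzyme is Sfp with the accession as filed and its product quenches rhodamine fluorescence; 0% = enzyme reaction without inhibitor and -100% = no enzyme wells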
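Fluorescence-quenching assay: 15 nM Sfp-PPTase preincubated 15 min at room temperature with compound, then 5 uM rhodamine-CoA and 12.5 uM BHQ-2-labelled YbbR peptide added. Fluorescence (ex 525/em 598 nm) read at start and after 30 min; difference gives rate.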
HP1b chromo inh = HTS for Inhibitors of HP1-beta Chromodomain Interactions with Methylated Histone Tails. AlphaScreen HP1-beta / biotin-H3K9me3 peptide binding. Potency, µM (highest dose often 114 µM), without a hit: at the top dose activity change, negative = inhibition, most hits filed as inhibitors. actives 0.56% (n = 390,000). Chromobox protein homolog 1 (Homo sapiens), P83916; note: nearly all actives have a fitted effect of over 70% in size
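AlphaScreen: HP1-beta (50 nM) preformed 30 min with biotin-H3(1-18)K9me3 peptide (50 nM) in PBS pH 7.4, 0.01% Tween-20. Compound added for 30 min at RT, then streptavidin donor/nickel chelate acceptor beads (10 ug/mL) for 30 min.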
PLK1 PBD inh = qHTS for Inhibitors of PLK1-PDB (polo-like kinase 1 - polo-box domain): Primary Screen; Potency, µM, for inactives: max response, negative = inhibition, actives largely listed as inhibitors; Serine/threonine-protein kinase PLK1 (Homo sapiens), P53350; AID 720504, 2013; Plk1 PBD binding of FITC phosphopeptide, fluorescence polarization; actives 2.8% (n = 360,000); note: series mostly up to about 57 µM; % is set by controls: 0 for no effect and ±100 for the full control effect; nearly all actives have a fitted effect of over 65% in size
Target sequence (P53350 whole entry, looked up, the tested form may be a part): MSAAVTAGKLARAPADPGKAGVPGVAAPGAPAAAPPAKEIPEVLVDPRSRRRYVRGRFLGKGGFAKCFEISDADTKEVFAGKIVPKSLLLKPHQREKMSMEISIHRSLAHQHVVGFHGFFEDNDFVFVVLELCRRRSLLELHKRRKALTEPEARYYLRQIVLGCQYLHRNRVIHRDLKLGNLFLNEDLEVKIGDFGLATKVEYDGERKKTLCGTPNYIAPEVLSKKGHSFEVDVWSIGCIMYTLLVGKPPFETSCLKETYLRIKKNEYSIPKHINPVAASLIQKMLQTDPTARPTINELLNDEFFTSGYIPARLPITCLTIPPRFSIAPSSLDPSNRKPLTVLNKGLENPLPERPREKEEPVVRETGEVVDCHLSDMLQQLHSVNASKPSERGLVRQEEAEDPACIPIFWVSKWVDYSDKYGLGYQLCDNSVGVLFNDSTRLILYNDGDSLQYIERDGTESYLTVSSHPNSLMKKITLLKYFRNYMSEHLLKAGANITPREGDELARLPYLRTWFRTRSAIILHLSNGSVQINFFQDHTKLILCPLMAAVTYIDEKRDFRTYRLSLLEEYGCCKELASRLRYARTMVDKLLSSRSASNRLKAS
The depositor's hits bear a star; ? = inconclusive; . = no result shown; [ ] = another dose, or the depositor's remark. Calls come from the whole dose curve; as a rule, active = well fitted curve in the direction sought with a large enough effect; inconclusive = small, poorly fitted or top-dose-only effect, or another doubt; inactive = no such curve, though single readings can be large; an effect the other way counts as inactive or inconclusive. Potency is the fitted concentration of half-maximal effect.

SMILES	BAZ2B block	JMJD2A Tudor	G9a block	Sfp PPTase inh	HP1b chromo inh	PLK1 PBD inh
CCOC(=O)C1=C(O)/C(=C/c2ccc(OCC(=O)O)c(OCC)c2)SC1=Nc1ccc(C)cc1	-28%	-31%	45µM*	-3%	24%	-17%
O=C(O)COc1ccc(/C=C/C(=O)c2ccc3ccccc3c2)cc1	-10%	-29%	-7%	-5%	-6%	-29%
CCOC(=O)c1ccc2c(c1)nc(SC/C(O)=C(\C#N)c1nc3ccccc3[nH]1)n2CC	-2%	-29%	50µM*	18%	28%	-7%
O=C(/C(C=Nc1ccc(Br)cc1)=C(/O)c1ccco1)C(F)(F)F	-1%	-25%	45µM*	6%	38%	-5%
Cc1ccc(Oc2ccccc2/C=N/O)cc1	2%	-32%[11.4 µM]	0%	15%	-6%	3.4µM*
O=C(COC(=O)c1nc(Cl)c(Cl)c(Cl)c1Cl)c1ccc[nH]1	-23%	-17%	14µM*	.	29%	-8%
CC1=C(C(=O)OC2CCCCCC2)C(c2c(F)cccc2Cl)CC(=O)N1 (stereo unspecified)	-8%	-18%	-28%[59 µM]	.	7%	.
CCOc1ccccc1NC(=O)CSc1nnc(-c2ccco2)n1Cc1ccco1	?	-34%	18µM*	-11%	7%	-10%
COc1ccc(Cl)cc1NC(=O)CN(C)C(=O)Cn1cnc2c1c(=O)n(C)c(=O)n2C	-5%	-9%	-1%	.	23%	-8%
COc1ccc(CNc2ncc(-c3cccc([N+](=O)[O-])c3)n2C)c(OC)c1OC	50µM*	25µM*	32µM*	-13%	?	2%
COc1ccc(/C(O)=C2\C(=O)C(=O)N(CCN(C)C)C2c2cccc(OC)c2OC)cc1Cl (stereo unspecified)	?	?	45µM*	-2%	3%	?
CSCC[C@H](NC(=O)N1CCn2c1nc1ccccc12)C(=O)NCc1ccco1	?	45µM*	79µM*	-14%	?	27µM*
O=C(Nc1ncc(Br)s1)C(Cc1ccccc1)n1cccc1 (stereo unspecified)	45µM*	?	45µM*	-10%	-8%	-5%
CC(C)Oc1ccc(S(=O)(=O)N2CCCCC2)cc1NC(=O)CC1OC(=O)c2ccccc21 (stereo unspecified)	9%	-15%	-7%[0.501 µM]	.	-1%	-10%
CCOP(=O)(OCC)C(NC(=O)/C=C/c1ccc(OC)cc1)c1ccccc1 (stereo unspecified)	4%	-7%	-10%	16%	28%	-2%
CCCc1ccc(C2C3=C(CC(C)(C)CC3=O)NC3=C2C(=O)c2ccccc23)cc1 (stereo unspecified)	25µM*	?	35µM*	-12%	-37%	-13%
Cc1ccc(NC(=O)N2C3CCCC2CC(NC(=O)C(C)(C)C)C3)cc1 (stereo unspecified)	8%	-13%	27%[59 µM]	8%	25%	-3%
COC(=O)c1ccc(N=Cc2c(-c3ccccc3)[nH][nH]c2=O)cc1	?	-5%	40µM*	7%	14%	3%
CC(C)CC(CSc1ccc(Br)cc1)N1CCN(C)CCC1=O (stereo unspecified)	.	-19%	.	2%	33%	.
Cc1cccc(N=Cc2[nH]c3ccc(Br)c(Cl)c3c2O)c1	-13%	?	10µM*	-18%	?	1%
CCOc1cc(CNCCSc2nnnn2C)cc(Br)c1OCc1ccc(F)cc1	-6%	9%	22%[59 µM]	?	75%	-7%
O=C(O)CCC/C=C\C[C@@H]1[C@@H](/C=C/[C@H](O)C2Cc3ccccc3C2)[C@@H](F)C[C@@H]1O	.	.	-4%[59 µM]	.	.	.
CC(C)c1ccccc1NC(=O)COc1ccc2c(=O)c(Oc3ccc4ccccc4c3)coc2c1	-5%	.	1%[59 µM]	8%	.	.
O=NN(CCCl)C(=O)NC1CCCCC1	.	.	-37%[12.7 µM]	11%	.	.
O=C(CSc1ccc2nnc(-c3cccc(F)c3)n2n1)NCC1CCCO1 (stereo unspecified)	-4%	32µM*	5µM*	?	?	?
SMILES	BAZ2B block	JMJD2A Tudor	G9a block	Sfp PPTase inh	HP1b chromo inh	PLK1 PBD inh
Cc1cccc(-n2cc(CN3CCN(c4ccccn4)CC3)c(-c3cccc(F)c3)n2)c1	-20%	-9%	-3%	2%	48%	-4%
Cc1cc(NS(=O)(=O)c2ccc(NC(=S)NC(=O)c3ccc(Br)cc3)cc2)no1	-32%	-32%	?	?	-14%	-29%
O=[N+]([O-])c1ccc2[nH]c(=S)sc2c1	.	50µM*	.	.	?	0%
CCOC(=O)c1cnn(-c2ccc(OC)cc2)c1C1CCN(C(=O)OC(C)(C)C)CC1	.	-4%	-2%[59 µM]	.	41%	.
COCCCN1C(=O)C(=O)/C(=C(/O)c2ccc(C)cc2)C1/C=C/c1ccccc1 (stereo unspecified)	-19%	-9%	45µM*	10%	-2%	4%
S=C(Nc1cccc(Br)c1)c1ccccc1	?	-25%	?	3%	-19%	13µM*
c1ccc(-n2c(Cc3cn4ccsc4n3)nnc2N2CCOCC2)cc1	?	50µM*	?	-8%	23%	-12%
CCn1nc(NS(=O)(=O)c2ccccc2[N+](=O)[O-])c2cc3cccc(C)c3nc21	?	?	?	3%	0%	?
COCCSc1ccccc1C(=O)Nc1ccc(Br)cc1	-19%	11%	20µM*	-19%	37%	3%
CC(=O)c1ccc(OC(=O)N(c2ccccc2)c2ccccc2)cc1	7%	12%	-1%	-1%	35%	3%
COC(=O)C1=NN(C(=O)c2ccc(Cl)cc2)C(O)(c2ccccc2)C1 (stereo unspecified)	6%	-35%	-44%[59 µM]	3%	1%	-11%
